DENV2 CPE rescue – inhibitors of DENV2 cytopathic effect, primary screen, cell-based, plate reader, single concentration. 350,000 compounds, 1.7% hits. AID 651640, 2012. CPE inhibition, % at 9.99 µM. DENV2-infected cells, cytopathic effect rescue; in the data active = CPE inhibition above about 20%, passing the limit was not always enough; tested in BHK-21 cells;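 also: 0% = median of neutral control wells and 100% = median of positive control wells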
dFosB act – activators of delta FosB homodimer, primary screen, biochemical, fluorescence polarization, TAMRA-CDK5 oligo, single point; Protein FosB (Mus musculus), P13346; purified delta FosB; percent of positive-control signal above neutral wells; activation, % at 25 µM; 340,000 compounds, 0.99% hits; AID 493131, 2011;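 active = mean activation above about 17%, with every replicate also reaching it, limit read from the data, passing the limit was not always enough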
RAD52 inh – RAD52 DNA annealing inhibitors, primary screen, biochemical, FRET, single point, set 2 | DNA repair protein RAD52 homolog (Homo sapiens), P43351 | recombinant RAD52 DNA annealing, FRET fluorescence | inhibition, % at 18.7 µM | 360,000 compounds, 0.46% hits | AID 651710, 2012;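 active = every replicate showing at least 50% inhibition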
GSIS activator – GLuc luminescence reporter in INS-1E cells, primary screen for activators of glucose-dependent secretion of insulin | INS-1E GLuc reporter insulin secretion, 2-3 h | activation, % at 16.6 µM | 370,000 compounds, 0.61% hits;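 active = lowest replicate activation of at least 40%, so every replicate reaches that level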;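 also: 0% = median of neutral control wells and 100% = median of IBMX positive control wells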
RAD54 inh – inhibitors of human RAD54 branch migration, primary screen, biochemical, fluorescence, single point; DNA repair and recombination protein RAD54-like (Homo sapiens), Q92698; RAD54 Holliday junction branch migration, FAM/BHQ fluorescence; 360,000 compounds, 0.14% hits; AID 602329, 2012; inhibition, % at 10.4 µM;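 active = mean normalized replicate activity at least 40 and at least half of replicates scoring 40 or more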;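 also: 0% = median of neutral control wells and 100% = median of positive control wells; inhibitors cause a drop in the FAM fluorescence signal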
Target sequence (Q92698 whole entry, looked up): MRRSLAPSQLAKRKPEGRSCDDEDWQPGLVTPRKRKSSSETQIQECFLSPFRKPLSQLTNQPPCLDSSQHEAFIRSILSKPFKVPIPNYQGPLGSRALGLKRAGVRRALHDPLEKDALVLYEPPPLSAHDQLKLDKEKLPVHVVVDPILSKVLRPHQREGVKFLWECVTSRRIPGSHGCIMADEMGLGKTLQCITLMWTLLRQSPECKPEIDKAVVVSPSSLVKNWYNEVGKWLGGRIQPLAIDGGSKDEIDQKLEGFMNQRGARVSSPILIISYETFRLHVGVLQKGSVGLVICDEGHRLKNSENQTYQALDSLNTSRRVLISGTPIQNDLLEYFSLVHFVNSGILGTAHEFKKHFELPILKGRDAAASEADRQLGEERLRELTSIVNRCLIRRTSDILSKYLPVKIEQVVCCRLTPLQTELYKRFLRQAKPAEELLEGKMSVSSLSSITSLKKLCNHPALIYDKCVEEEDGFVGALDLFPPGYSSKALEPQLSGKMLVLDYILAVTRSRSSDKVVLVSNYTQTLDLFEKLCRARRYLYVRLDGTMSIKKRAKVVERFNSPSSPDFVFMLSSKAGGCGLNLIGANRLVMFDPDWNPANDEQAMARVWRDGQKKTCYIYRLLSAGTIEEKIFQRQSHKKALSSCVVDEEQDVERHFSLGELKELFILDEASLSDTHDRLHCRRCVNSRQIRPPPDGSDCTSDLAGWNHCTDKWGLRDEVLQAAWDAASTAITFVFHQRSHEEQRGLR
MLL AF4-AF9 inh – inhibitors of AF4 peptide binding to AF9, primary screen, biochemical, AlphaScreen, biotin-AF4 peptide, FLAG-AF9, single point | Protein AF-9 (Homo sapiens), P42568 | inhibition, % at 10 µM | 350,000 compounds, 0.47% hits;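 active = every replicate reaching a set inhibition limit, whatever the replicate mean, cut at about 25% in these data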;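 also: 0% = plate neutral control median and 100% = total signal loss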
* marks the source's active call; other numbers are inactive results. Sampled rows, rich in hits. Any-hit rate of the full collection: about 3.1%.

CCOC(=O)c1[nH]c2ccccc2c1CCCN1C(=O)c2ccccc2C1=O was read as dFosB act -9.7 and RAD54 inh 4.4.
`C[C@@H]1CN([C@H](C)CO)C(=O)c2cc(Br)cnc2O[C@@H]1CN(C)CC1CCCC1` gave DENV2 CPE rescue 2.4, RAD52 inh -7.9, GSIS activator 11.5, RAD54 inh 8.4 and MLL AF4-AF9 inh -6.8.
For CCC(=O)N1CCN(c2nnc(-c3ccccc3)c3ccccc23)CC1 the results were DENV2 CPE rescue 1.5, dFosB act -3.9, RAD52 inh 2.4, GSIS activator 23.7, RAD54 inh -13.7 and MLL AF4-AF9 inh -0.9.
Cc1c(NC(=O)c2cccc(NC(=O)Cc3ccc(Cl)cc3)c2)c(=O)n(-c2ccccc2)n1C was read as DENV2 CPE rescue -5.5, dFosB act -11.5, RAD52 inh -10.3, GSIS activator -30.6, RAD54 inh -4.2 and MLL AF4-AF9 inh -3.2.
CCN(CC)C(=O)Cn1cc(C(=O)C(=O)N2CCN(Cc3ccccc3)CC2)c2ccccc21 was read as DENV2 CPE rescue -1.5, dFosB act -13.7, RAD52 inh -19.5, GSIS activator 59.8* and MLL AF4-AF9 inh -6.2.
For CO[C@H]1CN(C)C(=O)c2ccc(NC(=O)NC(C)C)cc2OC[C@H](C)NC[C@@H]1C the results were DENV2 CPE rescue 29.6*, RAD52 inh -3.9, GSIS activator 14.3 and MLL AF4-AF9 inh -5.1.
CCOc1ccc(CCNC(=O)COC(=O)COc2cc(C)cc(C)c2)cc1OCC was read as DENV2 CPE rescue 4.1, dFosB act 1.1, RAD52 inh -22.4, GSIS activator 45.4* and MLL AF4-AF9 inh -8.7.
`CSc1nc(N)n2nc(C(C)(C)C)cc2n1` gave DENV2 CPE rescue 2.4, dFosB act 1.4, RAD52 inh 2.0 and GSIS activator 54.1*.
`C[C@@H]1CN([C@H](C)CO)C(=O)c2cc(NC(=O)NC3CCCCC3)ccc2O[C@@H](C)CCCCO[C@@H]1CN(C)C(=O)c1ccccc1` gave DENV2 CPE rescue -9.8, RAD52 inh 0.7, GSIS activator -31.0, RAD54 inh 0.0 and MLL AF4-AF9 inh -1.4.
For COc1ccc(S(=O)(=O)Nc2ccc3c(c2)C(=O)N([C@H](C)CO)C[C@H](C)[C@H](CN(C)Cc2ccncc2)OCCCC[C@H](C)O3)cc1 the results were DENV2 CPE rescue 48.1*, RAD52 inh 4.9, GSIS activator -6.2, RAD54 inh -12.3 and MLL AF4-AF9 inh 2.0.
`C[C@@H]1CN([C@H](C)CO)C(=O)Cc2cc(NC(=O)Nc3ccccc3)ccc2O[C@H]1CN(C)Cc1ccncc1` gave DENV2 CPE rescue 10.1, RAD52 inh -2.3, GSIS activator 4.4, RAD54 inh -8.6 and MLL AF4-AF9 inh -4.0.
`CCNC(=O)Nc1ccc2c(c1)C(=O)N(C)[C@@H]1CC[C@H](CC(=O)NCc3ccccc3F)O[C@H]1CO2` gave DENV2 CPE rescue 70.6*, RAD52 inh -5.8, GSIS activator 6.3, RAD54 inh 2.1 and MLL AF4-AF9 inh -0.7.
CCOc1nc(CC(C)C)c2c(c1C#N)CC(C)(C)OC2 was read as DENV2 CPE rescue 3.4, dFosB act -2.1, RAD52 inh -6.3, GSIS activator 51.2*, RAD54 inh -9.8 and MLL AF4-AF9 inh -5.7.
For C=CCNc1nc(N)c([N+](=O)[O-])c(Nc2ccccc2OC)n1 the results were DENV2 CPE rescue inconclusive, dFosB act -0.2, RAD52 inh -6.2, GSIS activator -17.5, RAD54 inh 1.7 and MLL AF4-AF9 inh -0.6.
For CN(C)c1ccc(C(CNC(=O)COc2ccc(Cl)cc2)N2CCCC2)cc1 (stereo not drawn) the results were DENV2 CPE rescue -2.3, dFosB act -7.5, RAD52 inh -63.4, GSIS activator -1.0, RAD54 inh 2.3 and MLL AF4-AF9 inh 25.8*.
For COc1ccc2c3c(n(C)c2c1)[C@@H](CO)N(C(=O)Nc1ccc(F)cc1)CC31CCN(C(=O)c2ccccc2F)CC1 the results were DENV2 CPE rescue 40.3*, RAD52 inh 13.6, GSIS activator -5.1 and MLL AF4-AF9 inh -8.5.
Screening CCOc1ccc(CCNC(=O)COC(=O)Cn2nc(C)c([N+](=O)[O-])c2C)cc1OCC returned DENV2 CPE rescue -6.4, dFosB act -10.7, RAD52 inh -11.4, GSIS activator 55.9*, RAD54 inh -18.3 and MLL AF4-AF9 inh -1.6.
